The source made the active and inactive calls.

Composite z-score and z-score data for nine compounds are collected here from PubChem BioAssay.

Assay [1] can be described thus: small molecules captured by biotinylated probe aFSTL3 – biochemical, small-molecule microarray, fluorescence 635/667, stem cell growth factor project, primary screen (AID 1064).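 Also: measures binding of the biotinylated anti-FSTL3 antibody to printed compounds.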 The settings on record: higher = more signal.
A short description of assay [2]: binders from COS7 lysate, DM2A8 probe, primary screen, torsin A project, cell lysate, small-molecule microarray, fluorescence 635/667 (AID 1065). The settings on record: higher = more signal, COS7 lysate expressing mutant human TOR1A.
Assay [3] in a line: small molecules captured by biotinylated probe aFGF2 – biochemical, small-molecule microarray, fluorescence 635/667, stem cell growth factor project, primary screen (AID 1067).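 Also: measures binding of biotinylated aFGF2 protein to printed compounds on slides; z-score merges feature fluorescence and signal-to-noise across triplicate slides.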 The following applies: higher = more signal.
Assay [4] in a line: small molecules captured by biotinylated probe aFGF10 – biochemical, small-molecule microarray, fluorescence 635/667, stem cell growth factor project, primary screen (AID 1071).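 Also: score merges 667 nm spot intensity and signal to noise from triplicate slides.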 The following applies: higher = more signal.
Assay [5] deals with Neurogenic locus notch homolog protein 2 (Homo sapiens) (UniProt Q04721). As to the kind of experiment: small molecules binding Notch2 protein – biochemical, small-molecule microarray, 635 nm fluorescence, stem cell growth factors, primary screen (AID 1073). The following applies: higher = more signal.
The target in assay [6] is Pro-neuregulin-1, membrane-bound isoform (Homo sapiens) (UniProt Q02297). As to the kind of experiment: small molecules binding neuregulin-1 protein – biochemical, small-molecule microarray, fluorescence 635/667, psychiatric disease protein project, primary screen (AID 1075).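 Also: score combines 667 nm spot fluorescence with signal to noise.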 The settings on record: NRG1 binding, 635 nm fluorescence, higher = more signal.
The subject of assay [7] is Neuregulin-1 EGF-like domain. Put plainly: small molecules binding NRG1 EGF domain – biochemical, small-molecule microarray, 635 nm fluorescence, primary screen (AID 1081).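 Also: binding of the protein to compounds printed on small-molecule microarray slides.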 The following applies: higher = more signal.
The nature of assay [8]: FRG1 expression reporter modulators in myotubes – cell-based, C2C12 myotubes, firefly/Renilla luciferase, luminescence, FRG1 inhibition for FSHD, primary screen (AID 1084). The following applies: FRG1 promoter luciferase, higher = more signal, called active from +8 up or from −8 down.
Assay [9] in a line: small molecules captured by biotinylated probe aFST – biochemical, small-molecule microarray, fluorescence 635/667, stem cell growth factor project, primary screen (AID 1086).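 Also: score merges 667 nm fluorescence with signal-to-noise of each printed compound spot.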 The settings on record: higher = more signal.
Assay [10] is described as follows: binders of probe aHhip on microarray, primary screen, stem cell growth factor project, biochemical, small-molecule microarray, fluorescence 635/667 (AID 1087).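 Also: score merges spot fluorescence at 667nm with spot signal to noise ratio.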 The settings on record: higher = more signal.
Assay [11] relates to PRMT1 (protein arginine N-methyltransferase 1). As to the kind of experiment: small molecules binding arginine methyltransferase PRMT1 – biochemical, small-molecule microarray, 635 nm fluorescence, primary screen (AID 1088).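 Also: binding of Prmt1 protein to compounds spotted on small-molecule microarray slides.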 The settings on record: higher = more signal.
Assay [12] can be described thus: growth effects on S. cerevisiae YJM789 – YJM789 clinical isolate, OD600, 24 h, basal, primary screen (AID 1089).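 Also: growth of clinical yeast isolate S. cerevisiae YJM 789 seeded 1000 cells per well; test concentration not given here.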 The settings on record: higher = more signal, called active from +8 up or from −8 down.
Assay [13] in a line: S. pombe growth modifiers, basal conditions – strain 972, OD600, 24 h, no modulator, primary screen (AID 1090).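 Also: basal condition with compound alone and no growth modifier present; test concentration not given here.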 The following applies: S. pombe 972 growth, higher = more signal, called active from +8 up or from −8 down.
A short description of assay [14]: budding yeast growth modifiers under rapamycin – strain BY4716, OD600, 96 h, primary screen (AID 1091). Also: test concentration not given here. The settings on record: S. cerevisiae BY4716 + rapamycin, higher = more signal, called active from +8 up or from −8 down.
Assay [15] addresses Torsin-1A-interacting protein 2 (Homo sapiens) (UniProt Q8NFQ8). Put plainly: small molecules binding lysate-expressed LULL1 – cell lysate, human LULL1 lysate, 635/667 nm fluorescence, primary screen (AID 1092).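 Also: probe is lysate of COS7 cells overexpressing human LULL1; score merges per-feature 667 nm fluorescence with signal-to-noise.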 The following applies: small-molecule microarray, hLULL1 lysate binding, 635 nm fluorescence; higher = more signal.
A short description of assay [16]: optical density change of DRC41 E. coli – strain DRC41, OD650, 24 h, E. coli filamentation project, primary screen (AID 1093).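 Also: MC1000 strain lacking acrAB efflux and sulA so SOS filamentation is blocked; test concentration not given here.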 The settings on record: E. coli DRC41 growth, higher = more signal, called active from +8 up or from −8 down.
A short description of assay [17]: probe aLefty2 binding to arrayed compounds – biochemical, biotinylated probe, 635/667 nm fluorescence, primary screen (AID 1094).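 Also: score merges spot fluorescence near 667 nm with spot signal-to-noise ratio.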 The settings on record: small-molecule microarray, higher = more signal.
For assay [18], the system named is Noggin (protein binding on small-molecule microarray). Put plainly: small molecules binding Noggin protein – biochemical, 635/667 nm fluorescence, primary screen (AID 1095).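 Also: score merges 667 nm feature fluorescence with signal to noise over triplicate slides.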 The settings on record: 635 nm fluorescence, higher = more signal.
The target in assay [19] is Neurogenic locus notch homolog protein 3 (Homo sapiens) (UniProt Q9UM47). Put plainly: small molecules binding NOTCH3 protein – biochemical, 635/667 nm fluorescence, primary screen (AID 1096). The following applies: small-molecule microarray, 635 nm fluorescence, higher = more signal.
Assay [20] in a line: probe aEGFR binding to arrayed compounds – biochemical, biotinylated probe, 635/667 nm fluorescence, primary screen (AID 1097).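 Also: probe is a biotinylated anti-EGFR antibody binding compounds printed on slides; score combines fluorescence near 667 nm and signal to noise of each spot.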 The following applies: small-molecule microarray, higher = more signal.

Neurogenic locus notch homolog protein 3 (Homo sapiens), sequence (Q9UM47 whole entry, looked up): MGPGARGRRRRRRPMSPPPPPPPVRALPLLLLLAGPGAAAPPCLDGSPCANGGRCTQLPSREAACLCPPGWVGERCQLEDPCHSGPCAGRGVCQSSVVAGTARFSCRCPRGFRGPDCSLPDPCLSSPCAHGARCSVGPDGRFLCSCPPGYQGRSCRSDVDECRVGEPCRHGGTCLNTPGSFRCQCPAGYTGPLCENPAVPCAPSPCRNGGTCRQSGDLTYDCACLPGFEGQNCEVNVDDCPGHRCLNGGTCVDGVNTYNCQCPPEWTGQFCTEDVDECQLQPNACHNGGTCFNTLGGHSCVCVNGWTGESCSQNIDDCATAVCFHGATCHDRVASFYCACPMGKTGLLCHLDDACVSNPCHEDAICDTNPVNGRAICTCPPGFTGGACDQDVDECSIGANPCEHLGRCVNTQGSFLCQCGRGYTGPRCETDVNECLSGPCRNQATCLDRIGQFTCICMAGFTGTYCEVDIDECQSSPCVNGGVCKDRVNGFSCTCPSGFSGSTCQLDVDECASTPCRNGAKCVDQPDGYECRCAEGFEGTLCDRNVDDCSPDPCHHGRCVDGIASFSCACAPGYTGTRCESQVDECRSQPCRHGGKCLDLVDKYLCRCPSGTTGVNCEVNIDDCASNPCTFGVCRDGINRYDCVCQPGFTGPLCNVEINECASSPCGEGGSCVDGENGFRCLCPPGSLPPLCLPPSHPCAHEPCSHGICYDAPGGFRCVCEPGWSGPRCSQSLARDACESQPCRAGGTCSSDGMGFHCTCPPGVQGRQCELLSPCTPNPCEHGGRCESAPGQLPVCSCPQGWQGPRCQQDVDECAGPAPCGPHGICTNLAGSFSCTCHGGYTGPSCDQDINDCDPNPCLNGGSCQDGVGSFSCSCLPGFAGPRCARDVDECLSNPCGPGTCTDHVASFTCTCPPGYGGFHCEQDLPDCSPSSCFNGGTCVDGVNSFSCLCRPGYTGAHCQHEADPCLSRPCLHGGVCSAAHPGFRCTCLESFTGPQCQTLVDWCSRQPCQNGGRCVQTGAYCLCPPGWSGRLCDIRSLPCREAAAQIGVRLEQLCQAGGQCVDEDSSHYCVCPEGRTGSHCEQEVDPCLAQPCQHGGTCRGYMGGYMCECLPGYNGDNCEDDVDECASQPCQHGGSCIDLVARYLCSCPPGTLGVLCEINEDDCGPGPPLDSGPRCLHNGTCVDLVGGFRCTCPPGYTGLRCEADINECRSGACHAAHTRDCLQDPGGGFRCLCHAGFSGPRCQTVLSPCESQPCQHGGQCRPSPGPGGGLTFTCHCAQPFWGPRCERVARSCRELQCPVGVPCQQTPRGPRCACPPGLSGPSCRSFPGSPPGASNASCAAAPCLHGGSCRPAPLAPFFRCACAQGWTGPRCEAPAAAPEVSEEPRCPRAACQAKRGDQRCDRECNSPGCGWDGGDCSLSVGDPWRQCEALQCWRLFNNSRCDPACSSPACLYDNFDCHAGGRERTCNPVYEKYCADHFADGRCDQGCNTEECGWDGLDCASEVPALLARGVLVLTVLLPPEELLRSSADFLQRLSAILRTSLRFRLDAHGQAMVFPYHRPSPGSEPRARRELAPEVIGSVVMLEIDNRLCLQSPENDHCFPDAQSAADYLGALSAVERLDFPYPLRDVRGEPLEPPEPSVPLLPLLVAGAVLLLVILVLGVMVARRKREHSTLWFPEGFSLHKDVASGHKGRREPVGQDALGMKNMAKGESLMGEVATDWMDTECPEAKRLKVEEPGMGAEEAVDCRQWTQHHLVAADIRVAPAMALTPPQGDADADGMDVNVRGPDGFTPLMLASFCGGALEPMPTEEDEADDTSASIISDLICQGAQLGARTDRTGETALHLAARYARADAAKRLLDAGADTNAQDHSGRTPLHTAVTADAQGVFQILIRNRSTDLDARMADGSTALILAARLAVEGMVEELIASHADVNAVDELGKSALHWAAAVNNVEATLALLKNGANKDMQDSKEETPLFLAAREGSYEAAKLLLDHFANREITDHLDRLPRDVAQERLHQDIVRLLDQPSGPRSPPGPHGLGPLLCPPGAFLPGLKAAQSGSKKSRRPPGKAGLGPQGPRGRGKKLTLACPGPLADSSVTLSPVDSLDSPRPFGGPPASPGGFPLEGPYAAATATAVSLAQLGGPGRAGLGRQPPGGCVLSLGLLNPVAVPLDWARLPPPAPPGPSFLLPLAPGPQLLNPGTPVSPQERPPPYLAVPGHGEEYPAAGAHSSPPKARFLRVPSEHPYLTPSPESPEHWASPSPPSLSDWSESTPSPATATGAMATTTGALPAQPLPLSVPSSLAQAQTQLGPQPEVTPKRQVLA
Neurogenic locus notch homolog protein 2 (Homo sapiens), sequence (Q04721 whole entry, looked up, canonical isoform): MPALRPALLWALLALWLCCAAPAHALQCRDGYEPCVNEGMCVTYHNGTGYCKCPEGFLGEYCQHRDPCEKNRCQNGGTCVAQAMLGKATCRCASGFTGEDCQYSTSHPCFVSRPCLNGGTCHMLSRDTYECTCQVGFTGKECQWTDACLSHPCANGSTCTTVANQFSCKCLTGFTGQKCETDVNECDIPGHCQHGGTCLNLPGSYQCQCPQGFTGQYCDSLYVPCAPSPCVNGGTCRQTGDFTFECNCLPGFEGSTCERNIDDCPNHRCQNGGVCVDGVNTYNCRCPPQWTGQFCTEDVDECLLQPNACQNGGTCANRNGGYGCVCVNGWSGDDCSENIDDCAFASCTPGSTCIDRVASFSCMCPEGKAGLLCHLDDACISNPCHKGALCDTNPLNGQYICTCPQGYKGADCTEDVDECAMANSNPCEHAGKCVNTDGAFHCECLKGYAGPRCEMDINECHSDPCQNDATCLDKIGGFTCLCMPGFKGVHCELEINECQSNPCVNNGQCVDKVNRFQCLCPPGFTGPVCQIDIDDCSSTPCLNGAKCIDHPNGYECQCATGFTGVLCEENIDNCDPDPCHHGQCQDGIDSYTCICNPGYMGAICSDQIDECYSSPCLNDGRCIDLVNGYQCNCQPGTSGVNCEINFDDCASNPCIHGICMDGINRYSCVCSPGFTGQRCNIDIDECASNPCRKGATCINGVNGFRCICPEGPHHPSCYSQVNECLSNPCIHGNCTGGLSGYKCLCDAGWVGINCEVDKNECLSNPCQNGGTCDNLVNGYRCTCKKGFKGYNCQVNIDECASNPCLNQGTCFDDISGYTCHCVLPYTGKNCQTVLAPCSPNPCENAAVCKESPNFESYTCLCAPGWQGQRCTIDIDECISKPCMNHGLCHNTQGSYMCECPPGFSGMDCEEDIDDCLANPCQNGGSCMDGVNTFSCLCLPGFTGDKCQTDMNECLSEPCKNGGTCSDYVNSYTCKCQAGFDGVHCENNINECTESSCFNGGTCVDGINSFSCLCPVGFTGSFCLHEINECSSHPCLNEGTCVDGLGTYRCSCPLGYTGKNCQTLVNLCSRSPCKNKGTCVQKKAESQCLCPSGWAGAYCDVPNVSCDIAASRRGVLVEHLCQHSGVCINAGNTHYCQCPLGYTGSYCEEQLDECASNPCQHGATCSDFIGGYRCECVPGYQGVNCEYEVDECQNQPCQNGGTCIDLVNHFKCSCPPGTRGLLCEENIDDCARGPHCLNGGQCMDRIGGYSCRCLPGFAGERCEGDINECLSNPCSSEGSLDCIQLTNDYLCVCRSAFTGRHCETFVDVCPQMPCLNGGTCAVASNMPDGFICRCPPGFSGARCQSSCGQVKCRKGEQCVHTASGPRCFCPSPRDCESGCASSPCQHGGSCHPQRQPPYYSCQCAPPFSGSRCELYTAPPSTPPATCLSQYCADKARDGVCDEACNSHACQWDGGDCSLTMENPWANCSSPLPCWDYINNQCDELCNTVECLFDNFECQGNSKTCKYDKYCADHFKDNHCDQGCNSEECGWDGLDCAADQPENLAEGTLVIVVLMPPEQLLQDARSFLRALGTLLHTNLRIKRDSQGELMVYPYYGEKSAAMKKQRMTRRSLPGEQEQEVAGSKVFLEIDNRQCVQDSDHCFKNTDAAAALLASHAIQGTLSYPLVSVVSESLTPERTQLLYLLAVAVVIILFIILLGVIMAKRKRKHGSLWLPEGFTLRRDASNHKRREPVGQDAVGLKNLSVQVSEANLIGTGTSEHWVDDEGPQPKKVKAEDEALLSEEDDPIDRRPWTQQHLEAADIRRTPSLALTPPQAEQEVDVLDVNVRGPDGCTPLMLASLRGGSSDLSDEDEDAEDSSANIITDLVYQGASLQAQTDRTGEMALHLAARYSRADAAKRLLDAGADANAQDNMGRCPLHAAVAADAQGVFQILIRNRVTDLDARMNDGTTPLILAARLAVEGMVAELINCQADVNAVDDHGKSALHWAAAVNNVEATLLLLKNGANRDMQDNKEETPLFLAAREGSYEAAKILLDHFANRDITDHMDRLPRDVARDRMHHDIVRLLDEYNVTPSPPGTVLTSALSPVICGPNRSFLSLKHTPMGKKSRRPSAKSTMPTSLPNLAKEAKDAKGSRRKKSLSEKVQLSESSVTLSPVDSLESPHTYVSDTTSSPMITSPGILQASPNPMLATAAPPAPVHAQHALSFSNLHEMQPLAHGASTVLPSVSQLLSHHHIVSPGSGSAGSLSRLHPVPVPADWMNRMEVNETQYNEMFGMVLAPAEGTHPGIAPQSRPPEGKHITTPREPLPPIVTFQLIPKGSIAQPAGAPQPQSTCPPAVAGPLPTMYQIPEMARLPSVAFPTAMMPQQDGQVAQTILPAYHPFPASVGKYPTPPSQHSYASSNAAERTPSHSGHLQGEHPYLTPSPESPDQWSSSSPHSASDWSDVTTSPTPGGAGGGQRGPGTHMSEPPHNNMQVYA

On to `COC(=O)[C@@H]1CC[C@H](C)[C@@H](c2ccc(C)cc2)N1C(=O)c1ccc(C=NOC[C@H]2O[C@H](c3ccccc3)C=C[C@@H]2Oc2ccc(OC)cc2)cc1`, for which the composite z-score in assay [1] was -0.462; in assay [2], -0.24; in assay [3] it was -0.154; in [4], 0.217; in assay [5], -0.0637; in assay [6] it was 0.0379. Moreover, the composite z-score was -0.631 in assay [7]; 0.044 in assay [9]; -0.191 in assay [10]; 0.391 in assay [11]; -0.703 in [15]; -0.0977 in [17]. Further, the composite z-score in [18] is -0.0296; in assay [19], 0.107; in assay [20], -0.0682. The z-score in assay [8] was 0.434 (inactive); in assay [12], 0.456 (inactive); in assay [13], 0.267 (inactive); in assay [14] it was 0.0902 (inactive); in assay [16] it was -0.234 (inactive).
As for `CC(C)(C)N1C(=O)[C@H]2[C@H]3[C@H](O)[C@H](O)CC(=NOC[C@@H](O)COCc4ccco4)[C@H]3CC[C@H]2C1=O`, the composite z-score was 0.784 in [1]; 0.733 in assay [2]; -0.0423 in [3]; 0.227 in assay [4]; 0.0009 in assay [5]; 0.107 in assay [6]. Also, the composite z-score in assay [7] was 0.173; in [9], 0.616; in [10], -0.0003; in assay [11], 0.446; in assay [15] it was 0.937; in [17] it was 0.0913. For the same compound, the values for the composite z-score in [18], in assay [19] and in assay [20] were -0.192, -0.0654 and -0.12, respectively. Moreover, the z-score in assay [8] is -0.241 (inactive); in assay [12] it was 0.009 (inactive); in assay [13], 0.287 (inactive); in assay [14], -0.229 (inactive); in assay [16] it was 0.697 (inactive).
Consider `COC(=O)[C@@H]1CC[C@H](C)[C@@H](c2ccc(C)cc2)N1C(=O)c1ccc(C=NOC[C@@H](O)[C@H]2O[C@@H]3OC(C)(C)O[C@@H]3[C@H]2O)cc1`, for which the composite z-score in [1] is -0.264; in assay [2] it was 0.123; in [3] it was -0.0138; in assay [4] it was 0.343; in assay [5], 0.962; in assay [6] it was 0.441. For the same compound, the composite z-score in assay [7] is 0.72; in [9], 0.794; in [10], -0.271; in assay [11], 0.886; in assay [15] it was 1.23; in [17], -0.0916. Also, the composite z-score came to 0.159 in [18], 1.14 in [19] and 0.0453 in [20]. Also, the z-score in assay [8] is 0.453 (inactive); in assay [12], -1.17 (inactive); in [13], 0.459 (inactive); in assay [14], -0.431 (inactive); in assay [16] it was 1.6 (inactive).
As for `COC(=O)[C@H](C)NC(=O)CCC1CC(OC(=O)NCc2cccc3ccccc23)CC2(CCCC(COC(=O)NCc3cccc(C(F)(F)F)c3)O2)O1` (stereo not given in full), the composite z-score was -0.428 in [1]; 0.182 in assay [2]; -0.0316 in assay [3]; 0.762 in assay [4]; 1.17 in assay [5]; 1.09 in assay [6]. For the same compound, the composite z-score in [7] was 1.01; in assay [9], 0.657; in assay [10], -0.271; in [11] it was 1.41; in [15] it was 1.78; in assay [17] it was -0.139. The composite z-score in [18] came out at 0.6; in [19] it was 1.09; in [20] it was 0.151. Further, the z-score was -0.374 (inactive) in assay [8]; -2.05 (inactive) in [12]; -0.645 (inactive) in assay [13]; 0.523 (inactive) in assay [14]; -1.21 (inactive) in assay [16].
With `COc1ccc(O[C@H]2C=C[C@@H](c3ccccc3)O[C@@H]2COC(=O)CCC(C)=NOC[C@@H](O)COCc2ccco2)cc1`, the composite z-score in assay [1] was 0.776; in assay [2], -1.81; in assay [3] it was -0.411; in assay [4], -1.98; in assay [5] it was -2.67; in [6] it was -1.28. Further, the composite z-score is -0.649 in [7]; -2.3 in [9]; -0.115 in assay [10]; -1.02 in assay [11]; -1.82 in assay [15]; -0.443 in assay [17]. In addition, the figures for the composite z-score in assay [18], in [19] and in [20] were -1.66, -1.74 and -0.48, respectively. In addition, the z-score is 0.838 (inactive) in [8]; -1.2 (inactive) in assay [12]; -0.761 (inactive) in assay [13]; -0.244 (inactive) in assay [14]; -0.541 (inactive) in assay [16].
Turning to `CC(=O)OC[C@H]1O[C@H](CC=NOC[C@@H](O)[C@H]2O[C@@H]3OC(C)(C)O[C@@H]3[C@H]2O)C=C[C@@H]1OC(C)=O`, the composite z-score in assay [1] was -0.373; in assay [2], -0.487; in assay [3], 0.138; in assay [4] it was 0.416; in assay [5], 1.04; in assay [6] it was 0.758. In addition, the composite z-score is 1.13 in assay [7]; 0.265 in assay [9]; -0.0844 in assay [10]; 0.739 in assay [11]; 2.25 in assay [15]; -0.0708 in assay [17]. The composite z-score was 0.441 in assay [18], 0.492 in assay [19] and -0.0035 in [20]. The z-score was -0.008 (inactive) in assay [8]; 0.561 (inactive) in [12]; 1.09 (inactive) in assay [13]; 0.541 (inactive) in [14]; 0.72 (inactive) in assay [16].
For `Cc1ccc2[nH]c3nc(CCCn4ccnc4-c4ccccc4)nnc3c2c1`, the composite z-score was -0.172 in assay [1]; 0.616 in assay [2]; -0.119 in assay [3]; 0.247 in assay [4]; 1.63 in [5]; 0.742 in [6]. The composite z-score in [7] turned out to be 1.12; in assay [9] it was 0.26; in assay [10], 0.0274; in assay [11], 0.842; in assay [15] it was 1.38; in assay [17] it was 0.504. For the same compound, the composite z-score was 0.385 in assay [18], 1.12 in assay [19] and -0.009 in assay [20]. Also, the z-score in assay [8] was 0.921 (inactive); in assay [12], 0.324 (inactive); in assay [13], 0.0855 (inactive); in assay [14] it was -0.425 (inactive); in assay [16], 1.13 (inactive).
As to `COc1ccc(COC(=O)NN=C2C[C@@H](O)[C@@H](O)[C@@H]3[C@@H]4C(=O)N([C@@H](C)c5ccccc5)C(=O)[C@@H]4CC[C@@H]23)cc1`, the composite z-score was -0.513 in assay [1]; 0.419 in assay [2]; -0.114 in [3]; 0.042 in assay [4]; 0.199 in assay [5]; 0.0605 in [6]. The composite z-score in assay [7] is -0.38; in assay [9], 0.275; in [10] it was -0.0994; in [11] it was -0.0948; in assay [15], -0.0022; in [17] it was 0.0378. The composite z-score in [18] is 0.574; in assay [19], 0.128; in assay [20], -0.103. For the same compound, the z-score in assay [8] was 0.497 (inactive); in assay [12], -0.735 (inactive); in [13], 0.207 (inactive); in [14] it was -0.206 (inactive); in [16] it was 0.918 (inactive).
With `COc1cccc([C@H]2Oc3ccc(OC)cc3C(=NOCC[C@@H]3C=C[C@H](OC(C)=O)[C@@H](COC(C)=O)O3)[C@@H]2O)c1`, the composite z-score in [1] is -0.478; in assay [2], 0.459; in assay [3], -0.017; in assay [4] it was 0.577; in [5] it was 0.895; in [6] it was 1.28. Also, the composite z-score in assay [7] is 0.773; in assay [9], 0.366; in assay [10], -0.21; in assay [11], 0.829; in [15] it was 1; in [17] it was -0.0769. The composite z-score in [18] came to 0.475; in assay [19], 0.647; in assay [20], 0.0281. The z-score was 1.52 (inactive) in assay [8]; 0.243 (inactive) in assay [12]; 0.594 (inactive) in [13]; 0.0357 (inactive) in assay [14]; 0.677 (inactive) in [16].
